Assay results taken from ChEMBL document CHEMBL1157539, “Thousands of chemical starting points for antimalarial lead identification” (Nature, 2010).

These compounds were tested on Plasmodium falciparum (assay: GSK_TCMDC: Inhibition of Plasmodium falciparum Dd2 in whole red blood cells, using parasite LDH activity as an index of growth. Test compounds present at 2uM).
Type: functional
`Br.CCCCCCCN(CCCCCCC)CCNc1cc(C)nc2ccccc12` gave an Inhibition of 31%.
In the case of `O=[N+]([O-])c1ccc(C2=NN(S(=O)(=O)c3c(Cl)cc(Cl)cc3Cl)CCCC2)cc1`, the Inhibition was 98%.
In the case of `CN1CCN(CCCN(Cc2csc(-c3ccc(CNCc4ccccc4)cc3)n2)C(=O)Nc2ccc3ccccc3c2)CC1.O=C(O)C(F)(F)F`, the Inhibition was 63%.
`O=C(N[C@H]1CCN(Cc2ccc(OCCN3CCNCC3)c3ccccc23)C1)c1ccc(Cl)c(Cl)c1.O=C(O)C(F)(F)F` gave an Inhibition of 99%.
`O=[N+]([O-])c1ccc2ncnc(Nc3ccc(F)c(Cl)c3)c2c1` gave an Inhibition of 65%.

Each compound was assayed on HepG2 (assay: GSK_TCMDC: Percent inhibition of human HepG2 cell line. Test compounds present at 10uM.).
Type: functional
`CC(=O)Nc1ccc(CN2Cc3ccc(NC(=O)Nc4ccc(Oc5ccccc5)cc4)cc3C2)s1` was tested, and the Inhibition was 9%.
Compound `CCCCCCN1CCCN(Cc2ccc(C(=O)Nc3ccc(C(C)(C)C)cc3)cc2)CC1.O=C(O)C(F)(F)F` has an Inhibition of 53%.
In the case of `CC[C@H](C)CNC(=O)c1ccnc(-c2ccc(CNC3Cc4ccccc4C3)cc2)c1.O=C(O)C(F)(F)F`, the Inhibition was 18%.
Compound `CC(C)CCn1c(Sc2ccc(C#N)c([N+](=O)[O-])c2)nnc1-c1ccc(N(C)C)cc1` has an Inhibition of 11%.
Work on `CC(C)(C)OC(=O)N1CCN(c2ccccc2NC(=O)c2cccc(C(F)(F)F)c2Oc2ccc(F)cc2)CC1` yielded an Inhibition of 3%.
`COc1ccccc1Cn1ccnc1SCC(=O)Nc1cc(C(F)(F)F)ccc1Cl` gave an Inhibition of 12%.
`COc1ccc(C2C(C(=O)Nc3cc(OC)c(OC)c(OC)c3)c3cc(OC)c(OC)cc3C(=O)N2C)cc1` (stereo not drawn) gave an Inhibition of 9%.
Compound `O=C(Cc1cccc2ccccc12)N1CCc2cc3nccc(N4CCN5CCC[C@H]5C4)c3cc21` has an Inhibition of 3%.
